Values joined by “and” are separate entries in the source; they are usually repeats but may differ in a detail not shown here. Equal entries are not always repeated. Hit rate of the full screen: of about 5,500 compounds, about 2,000 (36%) were called active. Roughly 18% stayed inconclusive and do not appear here. No stated cut-off is given here; in the data, active means normalized growth mostly below about 0.91 (no sharp cut-off); inconclusive means no clear call, values can overlap the other calls; inactive means mostly above about 0.92. The list shows a part of the results.
Assay: chemical genetic growth profiling, strain panel (AID 1159580);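 further: tested at 20 µM; growth read once vehicle control cultures reached saturation at 30 °C; 1 = growth at the plate median or of vehicle wells; lower values mean less growth of the strain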
Conditions: S. cerevisiae deletion strains, growth OD

Measured: normalized growth

N=c1nc(N2CCCCC2)cc(N)n1O
inactive: locus YAL013W, strain DEP1, hits give low values 0.981 and 0.989 | locus YAL021C, strain ccr4, hits give low values 0.989 | locus YAL026C, strain drs2, hits give low values 1 | locus YAL030W, strain snc1, hits give low values 0.984 | locus YAL040C, strain CLN3, hits give low values 1.03 | locus YBL061C, strain skt5, hits give low values 0.977 | locus YBR009C, strain hhf1, hits give low values 1 | locus YBR021W, strain FUR4, hits give low values 1.09 | locus YBR023C, strain chs3, hits give low values 0.985 | locus YBR171W, strain sec66, hits give low values 0.984 | locus YBR229C, strain ROT2, hits give low values 0.955 | locus YBR231C, strain swc5, hits give low values 1 | locus YBR279W, strain paf1, hits give low values 0.992 | locus YCL011C, strain gbp2, hits give low values 0.963 | locus YCL016C, strain dcc1, hits give low values 0.97 | locus YCL029C, strain bik1, hits give low values 0.99 | locus YCL061C, strain MRC1 (second series), hits give low values 1 | locus YCL061C, strain MRC1, hits give low values 0.991 | locus YCL069W, strain vba3, hits give low values 0.992 | locus YCR088W, strain abp1, hits give low values 0.989 | locus YDL005C, strain med2, hits give low values 0.997 | locus YDL035C, strain GPR1, hits give low values 0.98 | locus YDL040C, strain nat1, hits give low values 0.992 | locus YDL074C, strain BRE1, hits give low values 1.02 | locus YDL101C, strain DUN1, hits give low values 0.988 | locus YDL134C, strain PPH21, hits give low values 0.975 | locus YDL185W, strain tfp1, hits give low values 0.978 | locus YDL192W, strain arf1, hits give low values 0.983 | locus YDR001C, strain nth1, hits give low values 0.979 | locus YDR069C, strain doa4, hits give low values 0.996 | locus YDR101C, strain arx1, hits give low values 1.01 | locus YDR137W, strain rgp1, hits give low values 0.977 | locus YDR150W, strain NUM1, hits give low values 0.963 and 1.01 | locus YDR159W, strain sac3, hits give low values 1.04 | locus YDR162C, strain NBP2, hits give low values 0.968 | locus YDR195W, strain ref2 0.981 | locus YDR297W, strain sur2, hits give low values 0.981 | locus YDR318W, strain mcm21, hits give low values 1 | locus YDR334W, strain swr1, hits give low values 0.936 | locus YDR335W, strain msn5, hits give low values 0.979 | locus YDR363W, strain ESC2, hits give low values 0.979 | locus YDR388W, hits give low values 0.949 | locus YDR392W, strain spt3, hits give low values 0.964 | locus YDR502C, strain sam2, hits give low values 0.959 | locus YEL003W, strain gim4, hits give low values 0.992 | locus YEL037C, strain rad23, hits give low values 0.989 | locus YEL061C, strain CIN8 (second series), hits give low values 0.982 | locus YEL061C, strain CIN8, hits give low values 0.982 | locus YER002W, strain NOP16, hits give low values 1.02 | locus YER015W, strain faa2, hits give low values 0.985 | locus YER016W, strain bim1, hits give low values 0.998 | locus YER110C, hits give low values 0.955 | locus YER111C, strain swi4, hits give low values 0.987 | locus YER155C, strain BEM2 (second series), hits give low values 1.03 | locus YER155C, strain BEM2, hits give low values 1.01 | locus YER167W, strain BCK2, hits give low values 0.989 | locus YFR010W, strain ubp6, hits give low values 0.982 | locus YGL078C, strain dbp3, hits give low values 0.985 | locus YGL086W, strain mad1, hits give low values 0.961 | locus YGL167C, strain pmr1, hits give low values 0.985 | locus YGL173C, strain kem1, hits give low values 0.984 | locus YGL227W, strain vid30, hits give low values 0.996 | locus YGL240W, strain doc1, hits give low values 1 | locus YGL248W, strain PDE1, hits give low values 0.981 | locus YGL253W, strain hxk2, hits give low values 0.96 | locus YGR078C, strain PAC10, hits give low values 1 and 0.978 | locus YGR135W, strain pre9, hits give low values 0.99 | locus YGR229C, strain SMI1, hits give low values 1.01 | locus YGR252W, strain gcn5, hits give low values 0.867 | locus YHR013C, strain ard1, hits give low values 0.962 | locus YHR027C, strain rpn1, hits give low values 0.976 | locus YHR030C, strain SLT2, hits give low values 0.982 | locus YHR079C, strain IRE1 (second series), hits give low values 1 | locus YHR079C, strain IRE1, hits give low values 0.997 | locus YHR094C, strain hxt1, hits give low values 0.991 | locus YHR129C, strain ARP1, hits give low values 0.988 | locus YHR142W, strain chs7, hits give low values 0.971 | locus YHR200W, strain rpn10, hits give low values 0.993 | locus YIL066C, strain RNR3, hits give low values 0.975 | locus YIL073C, strain SPO22, hits give low values 0.94 | locus YIL125W, strain kgd1, hits give low values 0.985 | locus YIR030C, strain dcg1, hits give low values 0.982 | locus YJL092W, strain hpr5, hits give low values 0.988 | locus YJL095W, strain BCK1 (second series), hits give low values 0.986 | locus YJL095W, strain BCK1, hits give low values 1.01 and 0.985 | locus YJL115W, strain asf1, hits give low values 0.966 | locus YJL129C, strain trk1, hits give low values 1 | locus YJL134W, strain LCB3, hits give low values 0.978 | locus YJL154C, strain vps35, hits give low values 0.976 | locus YJL164C, strain tpk1, hits give low values 0.999 | locus YJL166W, strain qcr8, hits give low values 0.957 | locus YJL168C, strain set2, hits give low values 0.995 | locus YJL187C, strain SWE1 (second series), hits give low values 0.983 | locus YJL187C, strain SWE1, hits give low values 0.992 | locus YJR043C, strain POL32, hits give low values 1.02 | locus YJR066W, strain TOR1, hits give low values 0.932

Source: PubChem BioAssay AID1159580 (chemical genetic matrix, 2015)
